G9a block: blocks human histone lysine methyltransferase G9a; Q96KQ7; Potency, µM (highest dose often 102 µM), usual class: inhibitors; G9a H3K9 monomethylation, AlphaScreen, 2 h; 8.8% of 350,000 active; also: nearly all actives have a fitted effect of over 75% in size
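Methyltransferase reactions run at room temperature for 2 h (20 nM enzyme, 500 nM biotin-H3K9 peptide, 20 uM SAM) after a 15 min compound preincubation; product detected by AlphaScreen beads and anti-H3K9me1 antibody.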
PLK1 PBD block: inhibitors of human PLK1 polo-box domain binding; Plk1 PBD binding of FITC phosphopeptide, fluorescence polarization; AID 720504; Potency, µM, hits mostly inhibitors; 2.8% of 360,000 active; also: series mostly up to about 57 µM; nearly all actives have a fitted effect of over 65% in size
PI5P4Ka inh: inhibitors of human PI5P4K alpha; max response, %; PI5P4Kalpha enzyme, ADP-Glo luminescence, 60 min; active compounds read low; 1.2% of 330,000 active; P48426; AID 652105; active = max response of -50% or lower; inconclusive = between -30% and -50%; inactive = -30% or higher; also: value at the top dose of about 77 µM
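Compounds were pin-transferred onto PI5P4Kalpha and substrate in HEPES pH 7.4 buffer with EGTA, CHAPS and 5% DMSO. ATP (5 microM final) started the reaction, which ran 60 minutes at room temperature before ADP-Glo detection.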
HP1b binding inh: HP1-beta chromodomain-methylated histone interaction inhibition; P83916; AlphaScreen HP1-beta / biotin-H3K9me3 peptide binding; Potency, µM (series often up to 114 µM), most hits filed as inhibitors; 0.56% of 390,000 active; also: nearly all actives have a fitted effect of over 70% in size
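AlphaScreen: HP1-beta (50 nM) preformed 30 min with biotin-H3(1-18)K9me3 peptide (50 nM) in PBS pH 7.4, 0.01% Tween-20. Compound added for 30 min at RT, then streptavidin donor/nickel chelate acceptor beads (10 ug/mL) for 30 min.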
BAZ2B inh: BAZ2B (human) inhibition | Potency, µM (series often up to 114 µM), usual class: inhibitors | Q9UIF8 | 4.4% of 360,000 active | AID 504333 | AlphaScreen BAZ2B-H3K14Ac peptide displacement; also: nearly all actives have a fitted effect of over 60% in size
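Complex of BAZ2B and biotin-H3K14Ac (50 nM apiece) forms over 30 min at RT, then faces library compounds up to 110 uM for another 30 min; AlphaScreen beads added, 20 min dark incubation, luminescence read.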
JMJD2A Tudor inh: inhibitors of human JMJD2A Tudor domain; Potency, µM (series often up to 114 µM), actives largely listed as inhibitors; AID 504339; O75164; 4.4% of 390,000 active; AlphaScreen JMJD2A-Tudor / H3K4me3 peptide binding; also: nearly all actives have a fitted effect of over 50% in size
Of the large screens only hits and unclear results are named; the others gave an inactive call. This is a sample that favours compounds with a hit; in the whole collection about 12% have one here. Unless noted, calls follow the shape of the dose curve; as a rule, active = well fitted curve in the direction sought with a large enough effect; inconclusive = small, poorly fitted or top-dose-only effect, or another doubt; inactive = no such curve, though single readings can be large; an effect the other way counts as inactive or inconclusive.

CCN1C(=O)[C@H]2[C@H]3CN=C(SCC4CC4)N3[C@@](Cc3ccccc3)(C(=O)OC)[C@H]2C1=O	JMJD2A Tudor inh 89µM (no result: G9a block, BAZ2B inh)
O=C1OCC(CO)(CO)N=C1NNc1ccccc1Cl	G9a block 5.6µM, JMJD2A Tudor inh inconclusive (no result: PI5P4Ka inh)
O=C(CCC1CCCN(C(=O)c2cncs2)C1)NCc1ccc(F)c(F)c1 (stereo unspecified)	PLK1 PBD block 30µM, HP1b binding inh inconclusive, JMJD2A Tudor inh 25µM
NC(=S)Nc1cc(Cl)ccc1Cl	G9a block inconclusive
Cc1cc(C)n(-c2nc(C)c(C)c(=O)n2CC(=O)Nc2ccc([N+](=O)[O-])cc2)n1	G9a block inconclusive (no result: PLK1 PBD block, PI5P4Ka inh)
Cc1[nH]c(=O)[nH]c1C(=O)CCCCC(=O)O	G9a block 1.58µM, BAZ2B inh 0.891µM, JMJD2A Tudor inh 0.891µM
CC(=O)Nc1ccc(SCC(CC(C)C)N2CCN(CCc3ccccc3)CCC2=O)cc1 (stereo unspecified)	none (no result: G9a block, PLK1 PBD block, PI5P4Ka inh, BAZ2B inh)
COc1ccccc1CN(C)C(=O)c1ccccc1Sc1ccccc1C#N	none
COc1ccc(NC(=S)N(Cc2ccc(N(C)C)cc2)Cc2ccco2)cc1	G9a block inconclusive, HP1b binding inh inconclusive, BAZ2B inh 32µM, JMJD2A Tudor inh 50µM
CC1Oc2ccccc2N(CC(=O)NC2CCCCC2)C1=O (stereo unspecified)	none
O=C(CN1CCN(CC(=O)Nc2ccccc2Cc2ccccc2)CC1)Nc1ccccc1Cl	none
CC1(N2CCOCC2)CC2(O)C(=[N+]1[O-])CCc1c2no[n+]1[O-] (stereo unspecified)	G9a block inconclusive, PLK1 PBD block 6µM, BAZ2B inh inconclusive, JMJD2A Tudor inh inconclusive
CC(C)NC(=O)N(C)C[C@@H]1OCc2cnnn2CCCC(=O)N([C@@H](C)CO)C[C@H]1C	none (no result: G9a block, HP1b binding inh, BAZ2B inh, JMJD2A Tudor inh)
C[n+]1cnc(-c2ccccc2)cc1-c1ccccc1	G9a block inconclusive, PLK1 PBD block inconclusive, HP1b binding inh inconclusive, JMJD2A Tudor inh 22µM
Cc1c(C2=CCN(S(=O)(=O)c3ccc(CC(C)C)cc3)CC2)c2ccccc2n1CC(=O)N1CCCC1	G9a block inconclusive (no result: PLK1 PBD block, PI5P4Ka inh)
COc1ccc(C)cc1NC(=O)CCNC(=O)Cn1ccc2ccccc2c1=O	none
OCc1ccccc1-c1ccc2nccn2c1	none (no result: G9a block, HP1b binding inh, BAZ2B inh, JMJD2A Tudor inh)
N[C@@H](CSS(=O)(=O)O)C(=O)O	none (no result: PLK1 PBD block, PI5P4Ka inh, HP1b binding inh, BAZ2B inh, JMJD2A Tudor inh)
O=C(CSc1nnnn1C1CC1)N1CCN(c2ccc(O)cc2)CC1	G9a block inconclusive, HP1b binding inh inconclusive, JMJD2A Tudor inh inconclusive
CCN(C(=O)CSc1nnc(-c2cc(OC)c(OC)c(OC)c2)o1)c1ccccc1	BAZ2B inh 56µM, JMJD2A Tudor inh inconclusive (no result: PLK1 PBD block, PI5P4Ka inh)
CCc1ccc2nc(N(CCN(CC)CC)C(=O)c3cccs3)sc2c1	none (no result: PLK1 PBD block, PI5P4Ka inh)
Cc1ccc(C)c(N2CCN(C(=O)c3ccc4nc(-c5ccco5)c(-c5ccco5)nc4c3)CC2)c1	PLK1 PBD block 5.97µM, BAZ2B inh inconclusive (no result: PI5P4Ka inh)
COc1ccc(CC(=O)Nc2ccc3nc(C)sc3c2)cc1OC	G9a block 20µM
CCOC(=O)Cc1csc(N/N=C\c2ccccc2OC)n1	BAZ2B inh inconclusive (no result: G9a block)
O=C1OC(c2ccc3c(c2)OCO3)=N/C1=C\c1ccc(C(=O)O)cc1	G9a block 40µM
Cn1cnnc1SCC(=O)N1CCN(C(=O)c2ccco2)CC1	G9a block 35.5µM
COc1ccc2[nH]c3c(=O)n(CCCCC(=O)NCCN4CCCC4)c(=S)[nH]c3c2c1	G9a block inconclusive, HP1b binding inh inconclusive, JMJD2A Tudor inh 5.6µM (no result: PI5P4Ka inh)
C[C@@H]1NC(=O)c2cc([N+](=O)[O-])cc(I)c2OCC[C@@H](C(=O)NC(CC(=O)O)C(N)=O)NC(=O)[C@H](CC(N)=O)NC1=O (stereo partly specified)	G9a block 25µM, BAZ2B inh inconclusive, JMJD2A Tudor inh inconclusive
COc1cccc(Nc2nc(C(N)Cc3ccccc3)cs2)n1 (stereo unspecified)	none (no result: G9a block, HP1b binding inh, BAZ2B inh, JMJD2A Tudor inh)
CCOC(=O)C1=C(C)N=c2s/c(=C/c3ccco3)c(=O)n2C1c1cccc(OC)c1 (stereo unspecified)	G9a block 16µM, HP1b binding inh inconclusive, BAZ2B inh 10µM, JMJD2A Tudor inh inconclusive
CCOc1ccc(CCN2C(=O)C(=O)N([C@@H](CC(C)C)CN3CCC[C@H]3CN3C(=O)C(=O)NC[C@@H]3CC(C)C)C[C@@H]2Cc2ccc(O)cc2)cc1	none (no result: G9a block, HP1b binding inh, BAZ2B inh, JMJD2A Tudor inh)
O=C(Nc1nnc(S(=O)(=O)N2CCCc3ccccc32)s1)c1ccccc1Cl	none (no result: PLK1 PBD block, PI5P4Ka inh)
S=C(c1cccs1)N1CCN(c2ccccc2)CC1	HP1b binding inh inconclusive, JMJD2A Tudor inh inconclusive (no result: G9a block, BAZ2B inh)
COc1ccc(CNC2CCCC2)c(OC)c1OC	none
